Screening results from PubChem BioAssay.
ROS inducer: ROS inducers in U2OS cancer cells, primary screen, cell-based, H2DCF-DA fluorescence; U2OS ROS induction; ROS induction (% of piperlongumine), % at 10 µM; 2% of 46,000 active; in the data active = ROS induction above about 79%, passing the limit was not always enough;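 note: 0% = DMSO vehicle median and 100% = reference compound median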
Starred values were filed as active, the others as inactive. The sample as a whole holds a higher share of hits than the screen did.

SMILES	ROS inducer
COc1ccccc1NC(=O)CNC(=O)c1ccc(Cl)cc1Cl	-11.0
CCOc1ccccc1C(=O)NCc1cn2ccccc2n1	4.8
C[C@@H]1CN([C@@H](C)CO)C(=O)c2cccc(NS(=O)(=O)c3cn(C)cn3)c2O[C@H]1CN(C)C(=O)Nc1ccc(C(F)(F)F)cc1	-8.6
Cc1cc(C)c(S(=O)(=O)N(C)CC(=O)Nc2ccc3c(c2)OCCO3)c(C)c1	-14.0
C[C@H]1CN([C@@H](C)CO)C(=O)Cc2cc(NC(=O)NC3CCCCC3)ccc2O[C@@H]1CN(C)Cc1ccc(C(=O)O)cc1	9.7
COc1cccc(S(=O)(=O)N(C)C[C@@H]2Oc3ncc(C#Cc4ccc(F)cc4)cc3C(=O)N([C@H](C)CO)C[C@@H]2C)c1	102.7*
C[C@@H]1CN([C@H](C)CO)C(=O)Cc2cc(NC(=O)CCN3CCOCC3)ccc2O[C@@H]1CN(C)S(=O)(=O)c1ccc(Cl)cc1	4.6
Cc1noc(C)c1NC(=O)Nc1ccc2c(c1)C(=O)N([C@H](C)CO)C[C@H](C)[C@H](CN(C)S(=O)(=O)c1cn(C)cn1)OCCCC[C@@H](C)O2	-4.9
COc1ccc(COCC(O)CS(=O)(=O)c2ccc(OC)c(OC)c2)cc1 (stereo unspecified)	-7.1
CNC(=O)C1=C[C@H](c2ccc(C(=O)OC)cc2)C[C@H](OCc2ccc(CO)cc2)O1	15.3
C[C@@H]1CN([C@H](C)CO)C(=O)Cc2cc(NC(=O)Nc3ccccc3)ccc2O[C@@H]1CN(C)Cc1ccncc1	4.3
CCN(CC(=O)Nc1cccc(C)c1)S(=O)(=O)c1ccc(Br)cc1	130.5*
C[C@@H]1CCCCO[C@H](CN(C)C(=O)Nc2ccc(C(F)(F)F)cc2)[C@@H](C)CN([C@H](C)CO)C(=O)c2cc(NS(=O)(=O)c3ccc(Cl)cc3)ccc2O1	42.1
CCOC(=O)c1c(CN(CC)CC)oc2ccc(OC)cc12	36.6
C[C@@H]1CN([C@H](C)CO)C(=O)Cc2cc(N(C)C)ccc2O[C@@H]1CN(C)Cc1ccc(Oc2ccccc2)cc1	14.0
O=C(N/N=C/c1ccc(-n2ccnc2)cc1)c1ccccc1O	1.1
Cc1nn2c3c(cnc2c1-c1ccccc1)C(=O)CC(C)(C)C3	26.3
COc1ccc(NC(=O)CN(C)S(=O)(=O)c2cc(Cl)ccc2Cl)cc1Cl	-1.7
N#CCSC1=Nc2ccccc2C2=NC(CCC(=O)NCc3ccccc3)C(=O)N12 (stereo unspecified)	-4.6
C[C@@H]1CN([C@@H](C)CO)C(=O)c2cc(NC(=O)Nc3cccc4ccccc34)ccc2O[C@@H]1CN(C)C(=O)Nc1ccc(C(F)(F)F)cc1	41.7
C[C@@H]1CCCCO[C@@H](CN(C)C(=O)Nc2ccccc2)[C@@H](C)CN([C@H](C)CO)C(=O)c2cc(NS(=O)(=O)c3ccccc3)ccc2O1	2.4
CCCCN1Cc2c(n(CC(=O)c3ccc(OC)cc3)c3cc(-c4ccccc4)nn3c2=O)C1=O	170.2*
CCNC(=O)c1cc2c(=O)n3ccccc3nc2n(C(C)C)c1=N	-2.0
COc1ccc(NC(=O)Nc2cccc3c2O[C@H](CN(C)Cc2ccc(Oc4ccccc4)cc2)[C@H](C)CN([C@@H](C)CO)C3=O)cc1	88.6*
c1ccc(Cn2ccnc2SCc2nnc(-c3ccccc3)o2)cc1	105.3*
SMILES	ROS inducer
COC(=O)C1=C(C)NC2=C(C(=O)CC(c3ccccc3)C2)C1c1ccccc1OC(C)C (stereo unspecified)	46.2
C[C@@H]1CN([C@@H](C)CO)C(=O)c2cccc(NC(=O)NC3CCCCC3)c2O[C@@H]1CN(C)C(=O)Nc1ccc(C(F)(F)F)cc1	16.2
Cc1noc(C)c1NC(=O)Nc1cccc2c1O[C@H](CN(C)S(=O)(=O)c1cn(C)cn1)[C@H](C)CN([C@H](C)CO)C2=O	-1.8
COc1cc(O)c2c(=O)cc(-c3ccc(OC)c(-c4c(O)cc(O)c5c(=O)cc(-c6ccc(O)cc6)oc45)c3)oc2c1	179.3*
c1nc(N2CCOCC2)nc(N2CCOCC2)n1	-10.3
C[C@@H]1CN([C@@H](C)CO)C(=O)c2cccc(NS(=O)(=O)c3cccs3)c2O[C@H]1CN(C)C(=O)Nc1ccc2c(c1)OCO2	-4.3
COc1ccccc1NC(=O)c1cccc(S(=O)(=O)N2CCCC2)c1	10.6
Cc1nnc(SCc2cc(=O)[nH]c(Nc3nc(C)c4ccccc4n3)n2)s1	-0.6
Cn1c(-c2nonc2NC(=O)c2ccccc2Br)nc2ccccc21	101.9*
Cc1ccc(S(=O)(=O)Nc2ccc3c(c2)CC(=O)N([C@@H](C)CO)C[C@@H](C)[C@@H](CN(C)C(=O)Nc2cccc4ccccc24)O3)cc1	1.7
O=C(NCc1cccnc1)c1ccc2c(c1)C(=O)N(Cc1cccnc1)C2=O	-5.2
COc1ccc(-c2nnc(SCC(=O)N3c4ccccc4Sc4ccccc43)n2C)cc1	5.7
COc1cc(OC)c(C2=NOC(C(=O)Nc3cnn(C45CC6CC(CC(C6)C4)C5)c3)C2)cc1Cl (stereo unspecified)	57.5
COc1ccc(-c2ccc(=O)n(CC(=O)N(C)c3ccccc3)n2)cc1	-7.6
